In PubChem BioAssay (Tox21):
Records with an inconclusive call do not appear. The source made the active and inactive calls. Unless noted, calls follow the shape of the dose curve; as a rule, active = well fitted curve in the direction sought with a large enough effect in the repeat runs; inconclusive = weak or mixed curves; inactive = no such curve, though single readings can be large; an effect the other way counts as inactive or inconclusive. Positions of bridges follow the written chain, without caps; N, C: chain ends. Where a SMILES comes first, the peptide text is derived from it. Non-standard residues stand in square brackets, D forms with d. Residues, ends and D or L forms follow the SMILES beside them. hArg = N=C(N)NCCCC[C@H](N)C(=O)O; Mpa = O=C(O)CCS

Legend:
[1] = qHTS assay to identify small molecule antagonists of the estrogen receptor beta (ER-beta) signaling pathway - cell viability counter screen (AID 1259382);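 also: HEK293T cells carrying ER-beta-UAS-bla reporter stimulated with estradiol; series mostly up to about 92 µM; nearly all actives have a fitted effect of over 55% in size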
In short: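 CellTiter-Glo ATP luminescence measured after the LiveBLAzer read in the same wells; ER-beta-UAS-bla HEK293T cells, 16 hr compound treatment with 1nM 17-beta-estradiol agonist at 37C, 5% CO2.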

[2] = qHTS assay to identify small molecule agonists of the estrogen receptor alpha (ER-alpha) signaling pathway in the presence of an antagonist - cell viability counter screen (AID 1259386);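 also: series mostly up to about 92 µM; cells exposed to compounds for 22 h at 37 °C before the viability read; nearly all actives have a fitted effect of over 30% in size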
In short: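 Using estrogen-depleted VM7Luc4E2 cells, the 15-concentration compound series was applied together with 10.0nM ICI-182,780 and incubated 22hr at 37C/5% CO2. Cell viability was then scored by CellTiter-Fluor.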

[3] = molecular target: Progesterone receptor (Homo sapiens) (UniProt P06401); assay: qHTS assay to identify small molecule agonists of the progesterone receptor (PR) signaling pathway (AID 1346784; calls by dose curve; also: nearly all actives have a fitted effect of over 30% in size)
Chain of Progesterone receptor (Homo sapiens) (P06401 whole entry, looked up): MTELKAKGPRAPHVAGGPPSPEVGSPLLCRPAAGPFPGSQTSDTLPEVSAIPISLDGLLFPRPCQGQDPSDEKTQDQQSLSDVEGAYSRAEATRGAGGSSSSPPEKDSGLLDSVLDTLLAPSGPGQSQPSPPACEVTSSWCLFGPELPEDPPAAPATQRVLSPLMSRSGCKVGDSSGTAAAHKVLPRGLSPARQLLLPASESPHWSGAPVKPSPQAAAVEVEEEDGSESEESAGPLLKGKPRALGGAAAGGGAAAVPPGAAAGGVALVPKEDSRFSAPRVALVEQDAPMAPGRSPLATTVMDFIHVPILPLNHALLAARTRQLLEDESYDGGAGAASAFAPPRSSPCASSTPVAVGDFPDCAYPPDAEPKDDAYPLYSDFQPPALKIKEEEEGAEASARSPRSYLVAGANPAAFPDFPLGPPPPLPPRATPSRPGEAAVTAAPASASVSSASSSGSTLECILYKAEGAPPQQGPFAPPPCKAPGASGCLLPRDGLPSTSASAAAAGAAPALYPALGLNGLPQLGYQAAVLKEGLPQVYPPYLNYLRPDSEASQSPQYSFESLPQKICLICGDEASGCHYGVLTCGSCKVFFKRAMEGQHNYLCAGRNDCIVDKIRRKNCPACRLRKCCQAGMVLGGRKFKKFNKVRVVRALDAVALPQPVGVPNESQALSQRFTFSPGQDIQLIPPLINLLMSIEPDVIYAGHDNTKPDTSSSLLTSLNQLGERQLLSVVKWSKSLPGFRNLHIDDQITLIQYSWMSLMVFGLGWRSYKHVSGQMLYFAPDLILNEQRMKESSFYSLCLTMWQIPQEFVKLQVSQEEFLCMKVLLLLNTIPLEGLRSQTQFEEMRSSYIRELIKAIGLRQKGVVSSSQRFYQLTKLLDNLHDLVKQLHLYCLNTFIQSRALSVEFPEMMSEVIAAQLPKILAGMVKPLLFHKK
In short: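 PR-UAS-bla HEK 293T cells (beta-lactamase reporter under UAS) in 2% charcoal-stripped FBS, dosed with 23 nL compound after 6 hr, incubated 16hr at 37C. LiveBLAzer B/G FRET substrate added, fluorescence read after 2 hours.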

[4] = molecular target: Progesterone receptor (Homo sapiens) (UniProt P06401); assay: qHTS assay to identify small molecule antagonists of the progesterone receptor (PR) signaling pathway (AID 1346795; active = well fitted inhibition curve with a large enough effect in the signal ratio in the repeat runs, not every such curve was filed as active; the % refers to the signal ratio)
In short: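 PR-UAS-bla HEK293T cells with beta-lactamase reporter under UAS control, in 2% charcoal-stripped FBS, treated with compounds plus 1 nM promegestone (R5020, final) for 16 hr at 37C. Read-out: FRET beta-lactamase substrate fluorescence after 2 hr at room temperature.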

[5] = qHTS assay to identify small molecule antagonists of the progesterone receptor (PR) signaling pathway - cell viability counter screen (AID 1346798); also: series mostly up to about 92 µM; nearly all actives have a fitted effect of over 50% in size
In short: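 PR-UAS-bla HEK293T cells, 3,000/well in 2% charcoal-stripped FBS medium, dosed with compounds plus R5020 agonist and incubated 16 h at 37C. Viability then measured in the same wells by CellTiter-Glo luminescence after 30 min at RT.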

[6] = qHTS assay to identify small molecule agonists of the progesterone receptor (PR) signaling pathway - cell viability counter screen (AID 1346799; calls by dose curve; also: nearly all actives have a fitted effect of over 45% in size)
In short: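 Counter screen in the PR-UAS-bla HEK293T wells (2% charcoal-stripped FBS, 16 h compound exposure at 37 C) after the bla read. CellTiter-Glo added, 30 min at room temperature, luminescence read as cell viability.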

[7] = qHTS assay to identify small molecule antagonists of the TGF-beta/Smad signaling pathway - cell viability counter screen (AID 1346824); also: nearly all actives have a fitted effect of over 50% in size
In short: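 Cytotoxicity counter-screen run in the same wells as the beta-lactamase Smad reporter read: CellTiter-Glo luminescence after 30 min at room temperature. HEK 293T SBE-bla cells had 5 hr compound exposure at 37 C with TGF-beta1 (0.25 ng/mL stock).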

[8] = molecular target: Thyrotropin receptor (Homo sapiens) (UniProt P16473); assay: qHTS assay to identify small molecule antagonists of the thyroid stimulating hormone receptor (TSHR) signaling pathway (AID 1259385; calls by dose curve; also: nearly all actives have a fitted effect of over 20% in size)
Chain of Thyrotropin receptor (Homo sapiens) (P16473 whole entry, looked up): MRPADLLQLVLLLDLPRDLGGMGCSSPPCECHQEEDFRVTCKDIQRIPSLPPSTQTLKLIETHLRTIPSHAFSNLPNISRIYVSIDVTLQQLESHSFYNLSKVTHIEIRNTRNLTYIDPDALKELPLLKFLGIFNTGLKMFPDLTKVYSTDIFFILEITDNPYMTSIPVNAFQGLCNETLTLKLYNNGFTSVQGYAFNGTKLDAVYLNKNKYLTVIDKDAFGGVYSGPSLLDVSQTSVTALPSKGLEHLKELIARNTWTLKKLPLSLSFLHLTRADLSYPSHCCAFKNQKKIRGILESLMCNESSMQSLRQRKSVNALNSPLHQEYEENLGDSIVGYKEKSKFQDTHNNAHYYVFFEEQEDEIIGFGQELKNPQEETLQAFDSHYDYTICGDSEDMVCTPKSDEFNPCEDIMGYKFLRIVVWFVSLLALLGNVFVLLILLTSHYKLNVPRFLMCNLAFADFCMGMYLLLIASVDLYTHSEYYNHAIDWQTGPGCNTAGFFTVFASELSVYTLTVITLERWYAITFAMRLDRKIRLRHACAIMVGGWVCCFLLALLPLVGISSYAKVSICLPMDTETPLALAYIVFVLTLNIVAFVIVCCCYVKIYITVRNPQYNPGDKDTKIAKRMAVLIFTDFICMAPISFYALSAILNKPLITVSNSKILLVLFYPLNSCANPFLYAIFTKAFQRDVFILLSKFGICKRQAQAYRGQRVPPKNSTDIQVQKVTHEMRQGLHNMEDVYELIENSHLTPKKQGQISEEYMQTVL
In short: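 Antagonist mode: compound-treated TSHR-expressing HEK293 cells were stimulated with 1.5 ng/mL TSH (final) in presence of Ro20-1724 for 30 min at RT. HTRF cAMP detection after 1 h; each compound tested at 15 concentrations, triplicate.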

[9] = qHTS assay to identify small molecule agonists or antagonists of the thyroid stimulating hormone receptor (TSHR) signaling pathway - wild type cell line counter screen (AID 1259384; calls by dose curve)
In short: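 Counter screen in untransfected Hek293: compounds (15-point titration, triplicate) plus phosphodiesterase inhibitor Ro20-1724 added after 18 h plating; 30 min RT. Intracellular cAMP via competitive d2/cryptate immunoassay, 1 h incubation.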

[10] = molecular target: Estrogen receptor (Homo sapiens) (UniProt P03372); assay: qHTS assay to identify small molecule agonists of the estrogen receptor alpha (ER-alpha) signaling pathway in the presence of an antagonist (AID 1259383; calls by dose curve; also: top concentration of the series differs between compounds; nearly all actives have a fitted effect of over 15% in size)
Chain of Estrogen receptor (Homo sapiens) (P03372 whole entry, looked up): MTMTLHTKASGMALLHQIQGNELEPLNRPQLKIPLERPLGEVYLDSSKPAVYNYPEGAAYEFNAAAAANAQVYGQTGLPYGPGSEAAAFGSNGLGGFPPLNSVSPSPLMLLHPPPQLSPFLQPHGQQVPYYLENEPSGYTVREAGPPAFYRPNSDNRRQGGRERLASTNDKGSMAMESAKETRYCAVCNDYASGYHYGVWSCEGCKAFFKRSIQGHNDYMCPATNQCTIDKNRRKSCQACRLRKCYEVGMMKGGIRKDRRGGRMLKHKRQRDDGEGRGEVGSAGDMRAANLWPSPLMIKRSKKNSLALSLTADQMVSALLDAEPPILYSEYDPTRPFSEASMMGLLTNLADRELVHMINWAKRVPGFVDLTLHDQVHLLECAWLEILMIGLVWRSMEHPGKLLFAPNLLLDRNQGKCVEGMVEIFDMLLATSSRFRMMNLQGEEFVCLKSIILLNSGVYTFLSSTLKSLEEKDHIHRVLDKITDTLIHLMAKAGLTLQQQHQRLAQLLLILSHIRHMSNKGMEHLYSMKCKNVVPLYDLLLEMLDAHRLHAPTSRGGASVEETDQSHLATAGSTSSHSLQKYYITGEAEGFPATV
In short: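 Luminescent ERE-luciferase reporter, VM7Luc4E2 cells (endogenous ER-alpha); 10.0nM ICI-182,780 final; 15-point compound titration; 22hr at 37C; ONE-Glo, 30min RT.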
% is scaled to controls: 0 for no effect and ±100 for the full control effect.

C/C=C(\C)C(=O)OCCc1ccccc1
inactive: outcome [1] | outcome [2] | Potency [3] | Potency [4] | outcome [5] | outcome [6] | outcome [7]

CCCCCCCCCOC(=O)CCCCC(=O)OCCCCCCC
inactive: outcome [1] | outcome [8] | outcome [2] | outcome [5] | outcome [6] | outcome [7]

Cn1c(=O)c2[nH]c(Br)nc2n(C)c1=O
inactive: outcome [1] | outcome [8] | outcome [2] | Potency [3] | Potency [4] | outcome [5] | outcome [6] | outcome [7]

C=CCOC(=O)CCCCCC
inactive: outcome [1] | outcome [8] | outcome [2] | Potency [3] | outcome [5] | outcome [6] | outcome [7]

CC(=O)C(C)O (stereo not given)
inactive: outcome [1] | outcome [9] | outcome [8] | outcome [2] | Potency [3] | outcome [5] | outcome [6] | outcome [7]

NC(=O)[C@@H]1CSSCCC(=O)N[C@@H](CCCCN=C(N)N)C(=O)NCC(=O)N[C@@H](CC(=O)O)C(=O)N[C@@H](Cc2c[nH]c3ccccc23)C(=O)N2CCC[C@H]2C(=O)N1 ([Mpa][hArg]GDWPC-NH2; disulfide 1-7)
inactive: outcome [1] | outcome [8] | outcome [2] | Potency [4] | outcome [5] | outcome [6] | outcome [7]

CC(=O)N[C@@H](CO)C(=O)N[C@@H](CC(=O)O)C(=O)N[C@@H](CCCCN)C(=O)N1CCC[C@H]1C(=O)O (Ac-SDKP-OH)
inactive: outcome [1] | outcome [2] | Potency [3] | Potency [4] | outcome [5] | outcome [6] | outcome [7]

CC(C)OC(=O)CCC(=O)OC(C)C
inactive: outcome [1] | outcome [8] | outcome [2] | Potency [3] | outcome [5] | outcome [6] | outcome [7]

CCC(=O)CC
inactive: outcome [1] | outcome [2] | Potency [3] | Potency [4] | outcome [5] | outcome [6] | outcome [7]

CCCCC1CCC(O)CC1 (stereo not given)
inactive: outcome [1] | outcome [2] | Potency [4] | outcome [5] | outcome [6] | outcome [7]

N[C@@H](Cc1ccc(O)cc1)C(=O)O
inactive: activity change, negative = cytotoxicity [1] 2.66% [at 8.39 µM] | cAMP activity change [9] 6.84% [at 8.39 µM] | activity change, negative = inhibition [8] 3.38% [at 8.39 µM] | activity change, negative = cytotoxicity [2] 1.69% [at 8.39 µM] | activity change, negative = inhibition [4] 7.58% [at 8.39 µM] | activity change, negative = cytotoxicity [5] -4.23% [at 8.39 µM] | activity change, negative = cytotoxicity [6] -21.8% [at 8.39 µM] | viability change, negative = cytotoxic [7] -8.39% [at 6.97 µM]

COc1ccc(CCO)cc1
inactive: outcome [1] | outcome [8] | outcome [2] | Potency [3] | Potency [4] | outcome [5] | outcome [7]

C=C(C)C1CC=C(C)C(=O)C1 (stereo not given)
inactive: outcome [1] | outcome [9] | outcome [8] | outcome [2] | Potency [3] | outcome [5] | outcome [6] | outcome [7]

O=Cc1ccccc1Cl
inactive: outcome [1] | outcome [2] | Potency [3] | Potency [4] | outcome [5] | outcome [6] | outcome [7]

CCn1cc(C(=O)O)c(=O)c2cnc(N3CCCC3)nc21
inactive: activity change, negative = cytotoxicity [1] 13.9% [at 8.39 µM] | cAMP activity change [9] -5.06% [at 8.39 µM] | activity change, negative = inhibition [8] -0.0847% [at 8.39 µM] | activity change, negative = cytotoxicity [2] -1.71% [at 8.39 µM] | activity change, negative = inhibition [4] 1.66% [at 8.39 µM] | activity change, negative = cytotoxicity [5] 1.24% [at 8.39 µM] | activity change, negative = cytotoxicity [6] 1.71% [at 8.39 µM] | viability change, negative = cytotoxic [7] 10.1% [at 6.97 µM]

Cc1ccnc(N)c1
inactive: outcome [1] | outcome [8] | outcome [2] | Potency [3] | Potency [4] | outcome [5] | outcome [6] | outcome [7]

COC(=O)/C=C\C(=O)O
inactive: Potency [10] | outcome [9] | outcome [8] | outcome [2] | Potency [3] | Potency [4] | outcome [5] | outcome [6] | outcome [7]
